Compound activity (PubChem)
HT1080NT lethal – kills 2HG-producing HT-1080-NT fibrosarcoma cells | HT-1080-NT fibrosarcoma viability, CellTiter-Glo ATP luminescence, 48 h | Potency, µM (highest dose often 46.1 µM), inactives show top-dose activity, negative = less viability, most hits filed as cytotoxic | actives 1.6% (n = 360,000);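 note: NT is the 2HG producing partner of a matched IDH1 knockdown line; potency is the fitted concentration of half-maximal effect; 0% = DMSO-treated cells and -100% = media-only wells without cells; nearly all actives have a fitted effect of over 55% in size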
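Fibrosarcoma NT cells, 750 per well in 5% FBS RPMI, were exposed to compound for 48 hours. Viability: CellTiter-Glo luminescence.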
DT40 TDP1 no CPT – qHTS for Inhibitors of human tyrosyl-DNA phosphodiesterase 1 (TDP1): qHTS in cells in absence of CPT; DT40 Tdp1-/- hTDP1 cells, no CPT, ATP luminescence, 48 h; Potency, µM (top dose mostly 46.2 µM), without a hit: at the highest dose activity change, negative = growth inhibition, most hits filed as inhibitors; actives 15% (n = 420,000); AID 686978, 2013; note: potency is the fitted concentration of half-maximal effect; nearly all actives have a fitted effect of over 55% in size
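Seeded 400 DT40-hTDP1 cells/well (vehicle DMSO, no 20 nM CPT); pinned compounds; ≥48 hr at 37 °C; CellTiter-Glo luminescence as viability measure.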
IL-1B inflam inh – blocks inflammasome-driven IL-1 beta release; actives 4.7% (n = 360,000); THP-1 LPS/ATP IL-1B secretion, AlphaLISA, 16 h; stronger effect = lower value; activity change, % at 57.5 µM; in the data active = activity change below about -50%; inconclusive = mostly about -30% to -49%
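THP-1 cells pretreated 1 hr with compounds (up to 57.5 uM final), then stimulated with LPS (250 ng/mL final) plus ATP (1.25 mM final); secreted IL-1B measured by AlphaLISA after 16 hr, decreased signal indicating inhibition.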
ELG1 repair inh – inhibitors of ELG1-dependent DNA repair in HEK293T cells; HEK293T ELG1-luciferase reporter, luminescence, 16 h; DNA damage induced by 5-fluorouridine; Potency, µM (highest dose often 46.1 µM), for inactives: top-dose activity change, negative = inhibition, usual class: inhibitors; actives 2.3% (n = 330,000); AID 504467; note: potency is the fitted concentration of half-maximal effect; nearly all actives have a fitted effect of over 55% in size
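Cells (2,000 per well) received 5-fluorouridine plus test compound or DMSO and were incubated 16 hr at 37 °C, 5% CO2. Luciferase activity was read by luminescence 30 min after ONE-Glo addition; signal suppression marked inhibition of damage-induced ELG1 function.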
TDP1 cell CPT – DT40-hTDP1 cell growth loss with CPT | AID 686979 | Potency, µM (highest dose often 46.2 µM), for inactives: at the highest dose activity change, negative = growth inhibition, usual class: inhibitors | chicken DT40 Tdp1-/-;hTDP1 cells + 20 nM CPT, ATP luminescence, 48 h | actives 12% (n = 420,000); note: potency is the fitted concentration of half-maximal effect; nearly all actives have a fitted effect of over 55% in size
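Chicken DT40 Tdp1-/- cells complemented with human TDP1, 400 cells/well, exposed to compounds plus 20 nM camptothecin for at least 48 h at 37 C; viability read as ATP content by CellTiter-Glo luminescence.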
HT1080 IDH1KD tx – HT-1080 IDH1 knockdown cell toxicity (counter line); HT-1080 IDH1 knockdown viability, ATP luminescence, 48 h; Potency, µM (top dose mostly 46.1 µM), without a hit: at the top dose activity, negative = toxicity, most hits filed as cytotoxic; actives 2% (n = 360,000); AID 686971;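 note: potency is the fitted concentration of half-maximal effect; 0% = DMSO wells and -100% = cell-free medium wells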
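IDH1KD HT-1080 cells, 750/well, RPMI + 5% FBS; compound pinned after 2 h settling; 48 h, 37 °C; CellTiter-Glo luminescence; % activity normalised to DMSO and no-cell wells; curves fitted, classed by r2 and efficacy.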
Starred values were filed as active, the others as inactive; [ ] = another dose, or the depositor's remark. In the library only some 19% were active in any assay of this set; here they are far more common. Unless noted, calls come from the whole dose curve; as a rule, active = well fitted curve in the direction sought with a large enough effect; inconclusive = small, poorly fitted or top-dose-only effect, or another doubt; inactive = no such curve, though single readings can be large; an effect the other way counts as inactive or inconclusive. Unless noted, % is set by controls: 0 for no effect and ±100 for the full control effect.

COc1ccc(NC(=S)NNc2ccc([N+](=O)[O-])cc2S(=O)(=O)Nc2ccc(C)cc2C)cc1 was read as HT1080NT lethal 23µM*, DT40 TDP1 no CPT inconclusive, IL-1B inflam inh -84*, ELG1 repair inh inconclusive, TDP1 cell CPT -22% and HT1080 IDH1KD tx 18µM*.
Cn1c(SCC(=O)NCc2ccco2)nnc1-c1cccc(NC(=O)c2ccccc2)c1 was read as DT40 TDP1 no CPT -2% and TDP1 cell CPT -9%.
Cc1cc2n(n1)CCCN2C(=O)Nc1ccccc1F was read as DT40 TDP1 no CPT -10% and TDP1 cell CPT -15%.
`COc1ccc(/C(C)=N/NC(=O)c2nnn(-c3nonc3N)c2CN(C)c2ccccc2)cc1` gave HT1080NT lethal -4%, DT40 TDP1 no CPT -6%, IL-1B inflam inh 41, ELG1 repair inh -4%, TDP1 cell CPT -4% and HT1080 IDH1KD tx -7%.
Screening Cc1ccc(-c2onc3ccc(C(=O)/C=C/N(C)C)cc23)cc1 returned HT1080NT lethal -13%, DT40 TDP1 no CPT inconclusive, IL-1B inflam inh -25, ELG1 repair inh -26%, TDP1 cell CPT inconclusive and HT1080 IDH1KD tx inconclusive.
Screening Cc1ccc(NCC(=O)Nc2cccc(F)c2)cc1S(=O)(=O)N1CCCCCC1 returned HT1080NT lethal inconclusive, DT40 TDP1 no CPT 16µM*, IL-1B inflam inh -75*, ELG1 repair inh 14%, TDP1 cell CPT inconclusive and HT1080 IDH1KD tx inconclusive.
Screening O=C(CN1C(=O)NC2(CCCC2)C1=O)NCc1ccccc1 returned HT1080NT lethal -2%, DT40 TDP1 no CPT 13%, IL-1B inflam inh 12, ELG1 repair inh 0%, TDP1 cell CPT -1% and HT1080 IDH1KD tx 1%.
`[O-]/C(=C(\C(=S)Nc1ccc(SC(F)F)cc1)[n+]1ccccc1)c1ccc(Cl)cc1Cl` gave HT1080NT lethal -10%, DT40 TDP1 no CPT 10µM*, IL-1B inflam inh -69*, ELG1 repair inh 15µM*, TDP1 cell CPT 10µM* and HT1080 IDH1KD tx -19%.
Screening Cc1ccc(/C=C/c2onc(C)c2S(=O)(=O)N2CCC(C(=O)N3CCC(N(C)C(C)C)CC3)CC2)cc1 returned DT40 TDP1 no CPT 6.5µM* and TDP1 cell CPT 5.2µM*.
For COc1ccc(C(=O)OCCN2CCCCC2)cc1 the results were HT1080NT lethal 9%, DT40 TDP1 no CPT 0%, IL-1B inflam inh -2, ELG1 repair inh 6%, TDP1 cell CPT 1% and HT1080 IDH1KD tx 0%.
`O=C(c1ccccc1)N1CCN(c2nc3ccc([N+](=O)[O-])cc3s2)CC1` gave HT1080NT lethal -5%, DT40 TDP1 no CPT 5.2µM*, IL-1B inflam inh -2, ELG1 repair inh -18%, TDP1 cell CPT 6.5µM* and HT1080 IDH1KD tx -4%.
`CCOC(=O)C1(C)/C(=N/Nc2ccccc2)C(=O)C(=O)N1c1ccccc1` (stereo unspecified) gave HT1080NT lethal -6%, DT40 TDP1 no CPT -13%, IL-1B inflam inh 2, ELG1 repair inh 3%, TDP1 cell CPT -18% and HT1080 IDH1KD tx 2%.
Screening COC(=O)C(CCSC)Nc1ncnc2onc(-c3ccc(F)cc3)c12 (stereo unspecified) returned DT40 TDP1 no CPT -22% and TDP1 cell CPT -6%.
For O=C(COCc1cc(-c2cccs2)on1)N1CCN(c2cccc(Cl)c2)CC1 the results were DT40 TDP1 no CPT 12µM* and TDP1 cell CPT 23µM*.
For O=C1C(Cc2ccccc2)Nc2ncnc(N3CCc4ccccc4C3)c2N1Cc1ccc(Br)cc1 (stereo unspecified) the results were ELG1 repair inh -13%.
`COc1cccc(CNC(=O)COc2cc(=O)n(C)c3ccccc23)c1` gave DT40 TDP1 no CPT -18% and TDP1 cell CPT -26%.
For Cc1[nH]c(N=Nc2ccccc2)nc1N=Nc1ccccc1 the results were HT1080NT lethal -17%, DT40 TDP1 no CPT 5.8µM*, IL-1B inflam inh 98, ELG1 repair inh inconclusive, TDP1 cell CPT 5.8µM* and HT1080 IDH1KD tx inconclusive.
`CC1Cc2c([nH]c3ccccc23)C2c3ccccc3CN12` (stereo unspecified) gave HT1080NT lethal -9%, DT40 TDP1 no CPT inconclusive, IL-1B inflam inh 17, ELG1 repair inh 3%, TDP1 cell CPT inconclusive and HT1080 IDH1KD tx -21%.
Screening Cc1ccc(CNC(=S)Nc2ccc3c(c2)c(=O)n(C)n3Cc2cccc(C(F)(F)F)c2)cc1 returned HT1080NT lethal inconclusive, DT40 TDP1 no CPT 15µM*, IL-1B inflam inh -18, TDP1 cell CPT 26µM* and HT1080 IDH1KD tx inconclusive.
CCCCCCOC(=O)C(C#N)c1nc2ccccc2nc1N1CCOCC1 (stereo unspecified) was read as HT1080NT lethal 4%, DT40 TDP1 no CPT 18µM*, IL-1B inflam inh -13, ELG1 repair inh inconclusive, TDP1 cell CPT inconclusive and HT1080 IDH1KD tx 1%.
COc1ccc(CNc2ncncc2-c2cccc(NS(C)(=O)=O)c2)c(OC)c1 was read as DT40 TDP1 no CPT 6% and TDP1 cell CPT -10%.
CCCCOC(=O)c1ccc(NC(=S)NC(=O)c2c(Br)c(C)nn2C)cc1 was read as HT1080NT lethal -16%, DT40 TDP1 no CPT 21µM*, IL-1B inflam inh 16, ELG1 repair inh -18%, TDP1 cell CPT inconclusive and HT1080 IDH1KD tx -19%.
Screening COc1ccc(Cn2c(C3CC3)nc3ccc(NC(C)=O)cc3c2=O)cc1 returned HT1080NT lethal -13%, DT40 TDP1 no CPT -26%, IL-1B inflam inh -18, ELG1 repair inh inconclusive, TDP1 cell CPT -6% and HT1080 IDH1KD tx -21%.
For CCCCn1nnnc1C(c1ccccc1)N1CCN(CCN2CCOCC2)CC1 (stereo unspecified) the results were HT1080NT lethal -10%, DT40 TDP1 no CPT -14%, IL-1B inflam inh 42, TDP1 cell CPT 2% and HT1080 IDH1KD tx 10%.
Screening CC(O)/C=C/c1cccc[n+]1C (stereo unspecified) returned HT1080NT lethal 6%, DT40 TDP1 no CPT 2%, IL-1B inflam inh 26, ELG1 repair inh 0%, TDP1 cell CPT -14% and HT1080 IDH1KD tx inconclusive.
For O=C(CN1CCCN(S(=O)(=O)c2ccc(Br)cc2)CC1)Nc1cccc(C(F)(F)F)c1 the results were DT40 TDP1 no CPT 12µM* and TDP1 cell CPT 21µM*.
